Test results as given in PubChem BioAssay.

Assay: small-molecule binders of probe aNOTCH3, primary screen, biochemical, small-molecule microarray, 635/667 nm fluorescence (AID 1120);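 note: probe is a biotin-tagged antibody raised against NOTCH3 rather than NOTCH3 protein; score merges spot fluorescence near 667 nm with spot signal to noise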
Settings: higher = more signal

Compound	composite z-score
CC=CC(O)C1C=CC2C(=O)N(C)C(=O)C2N1Nc1ccc([N+](=O)[O-])cc1[N+](=O)[O-] (centres undefined)	-0.0932
O=C(O)[C@]1(Cc2ccccc2)N=C(c2ccc(OCCCO)cc2)O[C@@H]1c1ccccc1	-0.122
[N-]=[N+]=NCc1ccccc1[C@H]1OC(c2ccc(OCCCO)cc2)=N[C@@]1(CCS(=O)(=O)c1ccccc1)C(N)=O	0.302
Cc1c(NC(=O)/C(C#N)=C/C=C/c2ccc(N(C)C)cc2)c(=O)n(-c2ccccc2)n1C	0.308
COc1ccc([Si](C)(C)[C@@H]2[C@@H](CCO)O[C@]3(C(=O)N(Cc4cccc(N5C(=O)c6cccc7cccc5c67)c4)c4ccccc43)[C@H]2C)cc1	-0.0947
COc1c(C)cc(-c2cc3c(c(Cc4ccccc4)n2)[Si](C(C)C)(C(C)C)OC3)cc1C	-0.0881
CON(C)C(=O)C=C1C[C@@H](c2cccc(Cl)c2)O[C@@H](c2cccc(Cl)c2)O1	0.0897
COc1ccc(NN2C(C(O)c3ccccn3)C=CC3C(=O)N(C4CCCCC4)C(=O)C32)cc1 (centres undefined)	0.263
CC(=O)n1cc(C(O)C2C=CC3C(=O)N(c4ccccc4)C(=O)C3N2Nc2ccccc2)c2ccccc21 (centres undefined)	0.504
